# Test results reported in the supplement of paper PMC3414501.
# Structures can show the parent of a compound that is named as a salt. Values without a mark were called inactive.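 How the source made its calls: active = score above 5; some higher scores were not called.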
# Tested on: S. cerevisiae SK1 pCDA2-eGFP (USY613), sporulating
# Test: CDA2-GFP sporulation assay sensitivity score (z-score vs DMSO controls); higher = stronger inhibition of sporulation, active = hit call of the paper
row,SMILES,CDA2-GFP sporulation assay sensitivity score
1,"CC(C(O)c1ccc(O)cc1)N1CCC(Cc2ccccc2)CC1 (stereo unspecified) [Ifenprodil] (stock concentration (mM, diluted 1:100): 9.2)",16.1 (active)
2,"Cc1nc2ccccn2c(=O)c1CCN1CCC(C(=O)c2ccc(F)cc2)CC1 [Pirenperone] (stock concentration (mM, diluted 1:100): 10)",13.6 (active)
3,"CNCC[C@@H](Oc1ccccc1C)c1ccccc1 [Atomexetine hydrochloride] (stock concentration (mM, diluted 1:100): 8.7)",0.57
4,"CC(C)(C)NC(=O)[C@@H]1C[C@@H]2CCCC[C@@H]2CN1C[C@@H](O)[C@H](Cc1ccccc1)NC(=O)[C@H](CC(N)=O)NC(=O)c1ccc2ccccc2n1 [Saquinavir mesylate] (stock concentration (mM, diluted 1:100): 8.8)",-0.34
5,"OCc1cc(C(O)CNCCCCCCOCCCCc2ccccc2)ccc1O (stereo unspecified) [Salmeterol] (stock concentration (mM, diluted 1:100): 10)",10.5
6,"CCCCC[C@H](O)/C=C/[C@H]1[C@H](O)CC(=O)[C@@H]1CCCCCCC(=O)O [Prostaglandin E1] (stock concentration (mM, diluted 1:100): 10)",6.45
7,"C=CC1=C(C(=O)O)N2C(=O)[C@@H](NC(=O)/C(=N\O)c3csc(N)n3)[C@H]2SC1 [Cefdinir] (stock concentration (mM, diluted 1:100): 10)",3.95
8,"CCC(C)n1ncn(-c2ccc(N3CCN(c4ccc(OCC5COC(Cn6cncn6)(c6ccc(Cl)cc6Cl)O5)cc4)CC3)cc2)c1=O (stereo unspecified) [Itraconazole] (stock concentration (mM, diluted 1:100): 10.1)",0.16
9,"Nc1ccn([C@H]2CC[C@@H](CO)O2)c(=O)n1 [Zalcitabine] (stock concentration (mM, diluted 1:100): 10)",1.61
10,"CC(C)(C)NCC(O)c1ccc(O)c(CO)c1 (stereo unspecified) [Salbutamol sulfate] (stock concentration (mM, diluted 1:100): 9.7)",-0.05
11,"CC(=O)NC[C@H]1CN(c2ccc(N3CCOCC3)c(F)c2)C(=O)O1 [Linezolide] (stock concentration (mM, diluted 1:100): 10)",0.79
12,"CC(=O)OCC(CCn1cnc2cnc(N)nc21)COC(C)=O [Famciclovir] (stock concentration (mM, diluted 1:100): 10)",0.31
13,"Cc1ncc([N+](=O)[O-])n1CC(C)O (stereo unspecified) [Secnidazole] (stock concentration (mM, diluted 1:100): 10)",0.94
14,"CC1=Nc2ccc(Cl)cc2S(=O)(=O)N1 [Diazoxide] (stock concentration (mM, diluted 1:100): 10)",3.2
15,"CC(C)(C)C(O)/C=C/c1ccc2c(c1)OCO2 (stereo unspecified) [Stiripentol] (stock concentration (mM, diluted 1:100): 10)",5.09
16,"O=c1c(-c2ccccc2)c1-c1ccccc1 [Diphenylcyclopropenone] (stock concentration (mM, diluted 1:100): 10)",0.85
17,"COCCCOc1ccnc(C[S+]([O-])c2nc3ccccc3[nH]2)c1C (stereo unspecified) [Rabeprazole] (stock concentration (mM, diluted 1:100): 10.6)",11.4 (active)
18,"COC(=O)C1=C(C)NC(C)=C(C(=O)OC)C1c1ccccc1[N+](=O)[O-] [Nifedipine] (stock concentration (mM, diluted 1:100): 10.7)",3.14
19,"Fc1ccc([C@@H]2CCNC[C@H]2COc2ccc3c(c2)OCO3)cc1 [Paroxetine] (stock concentration (mM, diluted 1:100): 8.8)",-1.35
20,"CC(C)[C@H]1CC[C@H](C(=O)N[C@H](Cc2ccccc2)C(=O)O)CC1 [Nateglinide] (stock concentration (mM, diluted 1:100): 10)",0.06
21,"C[C@@H]1CN(CCCn2c3ccccc3c3ccccc32)C[C@H](C)N1 [Rimcazole] (stock concentration (mM, diluted 1:100): 10.1)",14.4 (active)
